ALOX15 inhib = qHTS Assay for Inhibitors of 15-hLO (15-human lipoxygenase); Polyunsaturated fatty acid lipoxygenase ALOX15 (Homo sapiens), P16050; purified 15hLO-1, xylenol orange hydroperoxide absorbance; Potency, µM (doses to about 57.1 µM), without a hit: at the top dose activity change, negative = inhibition, most hits filed as inhibitors; 74,000 compounds, 1.4% hits; AID 887, 2007; note: nearly all actives have a fitted effect of over 55% in size
Target sequence (P16050 whole entry, looked up): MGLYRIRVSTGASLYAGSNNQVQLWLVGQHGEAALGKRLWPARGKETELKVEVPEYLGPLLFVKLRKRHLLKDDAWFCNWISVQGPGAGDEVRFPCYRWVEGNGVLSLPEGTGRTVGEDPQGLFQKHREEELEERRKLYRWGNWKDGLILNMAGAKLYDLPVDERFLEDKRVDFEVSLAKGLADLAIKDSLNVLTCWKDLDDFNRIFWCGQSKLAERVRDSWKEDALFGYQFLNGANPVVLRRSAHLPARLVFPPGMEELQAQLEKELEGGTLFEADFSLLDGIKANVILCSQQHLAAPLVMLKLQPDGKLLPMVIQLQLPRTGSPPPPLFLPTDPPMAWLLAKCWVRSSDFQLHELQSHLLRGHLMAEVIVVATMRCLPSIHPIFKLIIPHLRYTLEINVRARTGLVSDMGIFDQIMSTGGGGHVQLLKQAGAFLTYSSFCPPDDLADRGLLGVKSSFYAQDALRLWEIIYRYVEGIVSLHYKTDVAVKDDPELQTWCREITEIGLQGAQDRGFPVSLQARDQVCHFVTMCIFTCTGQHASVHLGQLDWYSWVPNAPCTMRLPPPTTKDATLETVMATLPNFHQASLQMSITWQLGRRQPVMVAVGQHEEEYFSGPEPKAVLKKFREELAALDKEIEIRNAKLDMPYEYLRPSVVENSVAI
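Purified human 15hLO-1 (40 nM) in 25 mM Hepes pH 7.5, 0.01% Triton X-100, preincubated 15 min RT with compound, then 50 uM arachidonic acid for 6 min. Hydroperoxide read by ferrous/xylenol orange, 30 min; 573/405 nm absorbance ratio gave progress.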
FLuc inh = qHTS Assay for Inhibitors of Firefly Luciferase; purified firefly luciferase, luminescence, 8 min; Potency, µM (top dose mostly 57.1 µM), for the others: top-dose activity change, negative = inhibition, most hits filed as inhibitors; 72,000 compounds, 2.2% hits; note: nearly all actives have a fitted effect of over 40% in size
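Here, luciferase activity is measured as luminescence following an 8 min room-temperature reaction at 10 uM ATP, pH 7.2. Every library sample is titrated.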
HADH2 inhib = qHTS Assay for Inhibitors of HADH2 (Hydroxyacyl-Coenzyme A Dehydrogenase, Type II). 3-hydroxyacyl-CoA dehydrogenase type-2 (Homo sapiens), Q99714. recombinant HADH2, NADH fluorescence, beta-hydroxybutyryl-CoA. Potency, µM (doses to about 57.1 µM), without a hit: at the highest dose activity change, negative = inhibition, actives largely listed as inhibitors. 73,000 compounds, 3.4% hits. AID 886, 2007; note: nearly all actives have a fitted effect of over 60% in size
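Buffer 100 mM Tris-HCl pH 9.0/0.01% Tween-20; HADH2 20 nM; NAD+ 1 mM; beta-hydroxybutyryl-CoA 90 uM (all final). 15 min cpd preincubation, RT.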
Bst PK mod = Pyruvate Kinase; Potency, µM; purified pyruvate kinase, luminescence ATP production; ribose 5-phosphate activator present at AC10; AID 361, 2006; 51,000 compounds, 1.2% hits; in the data active = potency below about 11 µM; inconclusive = mostly about 12 µM to 25 µM;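 the screen sought inhibitors and activators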;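 note: scaled between full activation by ribose 5 phosphate and full inhibition by luteolin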
HSD17B inhib = qHTS Assay for Inhibitors of HSD17B4, hydroxysteroid (17-beta) dehydrogenase 4; 3-hydroxyacyl-CoA dehydrogenase type-2 (Homo sapiens), Q99714; recombinant HSD17B10, NADH fluorescence kinetic; 75,000 compounds, 7.6% hits; AID 893, 2007; Potency, µM (top dose mostly 57.1 µM), inactives show at the top dose activity change, negative = inhibition, hits mostly inhibitors;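 note: the protocol describes HADH2 (HSD17B10) and not the HSD17B4 of the title; nearly all actives have a fitted effect of over 70% in size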
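Enzyme plus compound, 15 min room temperature; substrate mix added (NAD+ 1 mM, beta-hydroxybutyryl-CoA 90 uM final); plates read kinetically for NADH fluorescence. HADH2 was His-tagged, E. coli-derived, 20 nM.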
ERK AVP inh = qHTS Assay for Inhibitors of the ERK Signaling Pathway using a Homogeneous Screening Assay. HEK293-V1b, vasopressin-stimulated pERK AlphaScreen. 72,000 compounds, 0.99% hits. Potency, µM (top dose mostly 57.5 µM), for inactives: top-dose activity, negative = inhibition, most hits filed as inhibitors; note: nearly all actives have a fitted effect of over 55% in size
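HEK293 cells stably expressing V1b receptor, seeded overnight in 1% FBS, were treated with compounds for 30 min at 37C, then stimulated 5 min with 25 nM vasopressin; phospho-ERK read by AlphaScreen SureFire after lysis.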
* hit, by the source's call; i = inactive; ? = inconclusive; / = no result given; [ ] = dose if it differs, or a comment. Only some compounds are listed: those with a hit (about 11% of all), similar ones and a draw of the others. Unless noted, calls come from the whole dose curve; as a rule, active = well fitted curve in the direction sought with a large enough effect; inconclusive = small, poorly fitted or top-dose-only effect, or another doubt; inactive = no such curve, though single readings can be large; an effect the other way counts as inactive or inconclusive. Unless noted, % is set by controls: 0 for no effect and ±100 for the full control effect; potency is the fitted concentration of half-maximal effect.

SMILES	ALOX15 inhib	FLuc inh	HADH2 inhib	Bst PK mod	HSD17B inhib	ERK AVP inh
CC(C)CCC[C@@H](C)[C@@H]1CC[C@@H]2[C@H]3CC[C@H]4C[C@@H](N)CC[C@@]4(C)[C@@H]3CC[C@]21C	7%[11.4 µM]	3%[11.4 µM]	7%[11.4 µM]	/	1%[11.4 µM]	-3%[11.5 µM]
COc1cc(OC)cc(-c2nc3cc(C)ccc3o2)c1	-16%	16µM*	-4%	i	32µM*	-19%
COc1cc2cc(CN(Cc3nnnn3Cc3ccccc3)CC3CCCO3)c(=O)[nH]c2cc1OC (configuration not stated)	6%	2%	?	>57	?	-12%
CC(=O)[C@]1(O)CC[C@@H]2[C@H]3C[C@@H](C)C4=CC(=O)CC[C@@]4(C)[C@H]3[C@@H](O)C[C@]21C	-12%[11.4 µM]	2%[11.4 µM]	2µM*	/	-3%[11.4 µM]	10%[11.5 µM]
Cn1c(=O)c2c(SCC(=O)N3CCC(Cc4ccccc4)CC3)nc(C3CC3)nc2n(C)c1=O	0%	1%	16%	/	4%	/
O=C(COc1ccccc1)Nc1nc2ccccc2[nH]1	4%	20µM*	7%	/	7%	-23%
O=C(c1cc2c(ccc3ccccc32)oc1=O)N1CCN(CCO)CC1	0%	3%	25µM*	/	20µM*	/
Oc1ccc(N=Cc2ccc(O)c(O)c2)cc1	13µM*	-15%	3.2µM*	/	?	?
N#CC1=C(N)NC(SCc2ccccc2)=C(C#N)C12CCCCC2	-29%[11.4 µM]	-1%	-14%[11.4 µM]	/	-19%	?
O=C(CSc1nc2c(sc3ccccc32)c(=O)n1Cc1ccco1)NCC1CCCO1 (configuration not stated)	-9%	1%	2%	>57	25µM*	19%
Cc1cccn2c(=O)c3cc(C(=O)N4CCCc5ccccc54)n(C)c3nc12	-7%	1%	1%	>57	-24%	13%
COc1ccc2c(c1)Cc1sc(NC(=O)c3cccs3)nc1-2	32µM*	-16%	?	/	?	?
O=C1[C@H]2CCn3c(=O)n(-c4ccccc4)c(=O)n3[C@H]2[C@H](O)[C@H]2O[C@@H]12	5%[11.4 µM]	-2%[11.4 µM]	-8%[11.4 µM]	/	5%[11.4 µM]	-6%[11.5 µM]
N#Cc1c(N)nc2c(c1-c1ccco1)CCCCC2	-4%	-1%	-16%	>57	?	-14%
NC[C@H]1O[C@H](n2cnc3c(N)ncnc32)C[C@@H]1O	-6%[11.4 µM]	2%[11.4 µM]	5%[11.4 µM]	/	2%[11.4 µM]	9%[11.5 µM]
O=C(C[C@@H]1C=Cc2ccccc2N1C(=O)c1ccccc1)c1ccccc1	-27%[11.4 µM]	2%[11.4 µM]	4%[11.4 µM]	/	-7%[11.4 µM]	13%[11.5 µM]
CCCCN(c1ccccc1)c1ncnc2nc[nH]c12	-10%	-1%	-26%	/	12%	/
O=S(=O)(c1ccc(OCC(O)CN2CCN(c3ccccc3)CC2)cc1)N1CCOCC1 (configuration not stated)	6%	0%	9%	>57	-4%	14%
CCn1cc(SCC(=O)NCc2ccc3c(c2)OCO3)c2ccccc21	-27%	2µM*	-16%	/	-8%	/
Cn1c(C(=O)N2CCCC(C(=O)NCc3cccs3)C2)cc2sccc21 (configuration not stated)	-6%	-2%	7%	>57	10%	?
CCc1ccc(OCc2nc(-c3ccccn3)no2)c(Br)c1	-6%	13µM*	-1%	?	-11%	-6%
Cc1nc2cc(NC(=O)NCc3ccc4c(c3)OCO4)ccc2o1	6%	-7%	5%	>57	0%	-26%
CCn1c(C(=O)N2CCCC(C(=O)NCCCc3ccccc3)C2)cc2sccc21 (configuration not stated)	-30%	2%	0%	>57	3%	16µM*
COC(=O)[C@@H]1C[C@@]2(O)[C@H](O)[C@H](O)[C@H](O)C[C@H]2N1Cc1ccc(N2CCN(C)CC2)cc1	/	/	/	/	-23%	-4%

Source: PubChem BioAssay
